Drawing on PubChem BioAssay AID2314 (National Center for Advancing Translational Sciences (NCATS), 2010), this text covers max response for 60 compounds.

Hit rate of the full screen: of about 300,000 compounds, about 37,000 (12%) were called active. Shown is part of a subset that was picked to be rich in actives. A number with no mark means an inactive call. Cut-off read from the data, not from the text of the source: active = max response mostly above about 13% (no sharp cut-off); inactive = mostly below about 14%.

The test can be described thus: Cycloheximide Counterscreen for Small Molecule Inhibitors of Shiga Toxin. Note: read at 38.3 µM for the half of the compounds with a filed dose; 0% is about no effect. The conditions noted are these: cell reporter, cycloheximide protein synthesis inhibition counterscreen; stronger effect = higher value. (A counterscreen serves to expose hits that act by an unwanted route or on another target.)
Take `Cc1cccc(N2C(=O)c3cccnc3C2=O)c1`: the max response is 7.77%. On to `O=C(Oc1ccc(F)cc1)N1CCOCC1`, for which the max response is -1.5%. `CC(=O)C(C)n1cnc2scc(-c3ccc(C)cc3)c2c1=O` (stereo not given): the max response was 1.16%. Under `O=C(CN1CCC(NC(=O)Nc2ccccc2)CC1)Nc1cccc([N+](=O)[O-])c1` stands -2.36%; under `O=C(NCc1ccccn1)C1CCN(S(=O)(=O)c2ccc(Br)cc2)CC1`, 5.38%. Regarding `CCOc1ccc(C(=O)Nc2c3c(nn2-c2ccccc2)CS(=O)(=O)C3)cc1`, the max response was -1.43%. Take `COc1cc(/C=C2\C(=N)N3N=C(CC(=O)N4CCOCC4)SC3=NC2=O)cc(OC)c1OC`: the max response was -8.71%. On to `Cc1ccc(/C=N/NC(=O)CSc2nc3ccccc3o2)cc1`, for which the max response was 38.7% (active). For `COc1cc2c(cc1OC)C(c1cccc([N+](=O)[O-])c1)=NCC2`, the max response was -3.32%. On to `C=CCn1c(SCCOc2ccc(OC)cc2)nnc1C(NC(=O)c1ccc(OC)cc1)C(C)C` (stereo not given), for which the max response is -2.43%. Under `O=C(CCCCCNC(=O)c1ccccc1)N/N=C/c1ccccc1` stands 13.5%; under `COc1ccc(N2C(=O)/C(=C\c3ccco3)N=C2SCC(N)=O)cc1Cl`, 1.81%. Turning to `O=C(Nc1ccccc1N1CCN(c2ccccc2)CC1)c1cccc(F)c1`, the max response was -4.37%.

In the case of `C=CCn1c(SCC(=O)Nc2nc3ccccc3s2)nnc1-c1ccccc1O`, the max response is 6.55%. Consider `CCOc1cc(/C=C2\SC(N3CCCC(C)C3)=NC2=O)ccc1O` (stereo not given), for which the max response is 36.5% (active).

Take `O=C(Nc1cccnc1)c1ccc(Cl)c([N+](=O)[O-])c1`: the max response is 11.1%. Consider `CN(c1ccccc1)c1ccc([N+](=O)[O-])c2nonc12`, for which the max response was 12% (active). Under `O=C(c1c(Cl)cccc1Cl)N1CCN(c2cccc3[nH]ccc23)CC1` stands -4.42%. For `Cc1cnc(NC(=O)c2ccccn2)s1`, the max response is 26.4% (active). `Cc1cc(Br)ccc1NC(=O)c1sc2ncn(CC(=O)N3CCN(c4ccccn4)CC3)c(=O)c2c1C`: the max response is -5.58%. As for `COc1ccc2cc(S(=O)(=O)Nc3ccccn3)ccc2c1`, the max response is -3.68%. Consider `COc1ccc(-c2nc3n(c2Br)CCC3)cc1`, for which the max response was 45.3% (active). Take `CCN(CC)C(=O)C(=O)c1cn(CC(=O)NCc2ccc3c(c2)OCO3)c2ccccc12`: the max response is -2.04%. Turning to `COc1ccc(OCC(=O)Nc2ccc(NC(=O)c3ccco3)c(C)c2)cc1`, the max response was 6.17%. For the compound `COc1ccc2oc(C(=O)NCc3ccco3)c(C)c2c1`, the max response was 31.4% (active). For `O=c1[nH]c(=S)n(C2CC2)c(O)c1/C=N/N1CCOCC1`, the max response was -4.88%. Then `COc1ccc(CN2CCC(=O)c3ccccc3S2(=O)=O)cc1`, with -4.16%; and `CN(C)S(=O)(=O)Oc1ccccc1C(=O)Nc1ccccc1Cl`, with -4.26%.

Take `COc1ccccc1CSc1ncc(-c2ccc([N+](=O)[O-])cc2)[nH]1`: the max response was 29.2% (active). As for `COC(=O)CN1C(=O)[C@H]2[C@@H](/C=C/c3ccccc3)N3C(=O)CN(CC4CC4)C(=O)[C@@]3(Cc3ccccc3)[C@H]2C1=O`, the max response is 0.35%. `COc1ccc(N2CCN(C3CCCCC3NS(=O)(=O)c3ccccc3)CC2)cc1` (stereo not given): the max response was -5.98%. On to `COC(=O)c1ccc(-c2noc(CN(Cc3ccccn3)CC3CCCO3)n2)cc1` (stereo not given), for which the max response is -2.22%. Under `Cc1ccccc1CC1(CO)CCCN(C(=O)c2cc(-c3ccccc3)no2)C1` (stereo not given) stands 13.4%; under `CN1CCN(CC(=O)Nc2sc3c(c2C#N)CCC(C(C)(C)C)C3)CC1` (stereo not given), -3.82%. Consider `COc1ccc(OC)c(-c2csc(-c3cccs3)n2)c1`, for which the max response is 30.2%.

`Cc1cc(C)c(C2C3=C(Nc4c2c(C)nn4-c2ccccn2)c2ccccc2C3=O)c(C)c1` (stereo not given): the max response was -1.26%. For the compound `O=Cc1ccc(Oc2cccc(C(F)(F)F)c2)nc1`, the max response was 15%. On to `CCc1c2c(nc3ccc(O)cc13)-c1cc3c(c(=O)n1C2)COC(=O)[C@]3(O)CC`, for which the max response was -1.28%. Turning to `Cc1cc(/C=C(/C#N)C(=O)Nc2ccc(Cl)cc2)c(C)n1-c1cccnc1`, the max response is 1.53%. Take `COc1ccc(NC(=S)SC)cc1OC`: the max response is -3.14%. Under `O=C(NCCc1ccccc1)C(=O)NCC1OCCN1S(=O)(=O)c1cccs1` (stereo not given) stands 8.94% (active); under `C=CCSc1nnc(N2C(=O)C(O)=C(C(=O)c3ccco3)C2c2ccc(F)cc2)s1` (stereo not given), 1.8%; under `Brc1ccc(-c2csc(N/N=C/c3ccc4c(c3)OCO4)n2)cc1`, 17.6%.

Take `C=CCn1c2ccccc2c2nnc(SCc3[nH]c(=O)[nH]c3C(=O)CCCCC(=O)OCC)nc21`: the max response is 2.1%.

Take `CSc1cccc(NC(=S)N(Cc2ccccc2)Cc2ccccn2)c1`: the max response was 7.83%. As for `CN(CC(=O)Nc1ccc(Cl)cc1)C(=O)CNC(=O)c1ccc2ccccc2c1`, the max response was 24.6% (active).

Regarding `CCOc1ccc(S(=O)(=O)NCc2ccc3c(c2)OCO3)cc1C`, the max response is -1.1%.

For the compound `O=C(CN1CCN(c2ccccc2)CC1)Nc1ccc(F)cc1`, the max response was 0.655%. Take `O=[N+]([O-])c1ccc(NC(=S)N2CCN(c3ccccn3)CC2)cc1`: the max response was -3.35%. As to `COCCNC(=O)c1ccc(Cn2c(SCC(=O)NCC3CCCO3)nc3ccc(Br)cc3c2=O)cc1` (stereo not given), the max response was -4.2%. For `CN(C(=O)CCN1C(=O)/C(=C/c2ccccc2F)SC1=S)C1CCS(=O)(=O)C1` (stereo not given), the max response is 4.42%. Then `CSc1ccccc1NC(=O)c1cc(C2CC2)on1`, with 37.7% (active); and `Cc1ccc(-n2nc3cc(C)c(NC(=O)c4cccnc4)cc3n2)cc1`, with 15.8% (active). As to `CC(C)[C@H](NC(=O)N1CC(=O)Nc2ccccc21)C(=O)N[C@@H](Cc1c[nH]c2ccccc12)C(=O)O`, the max response is -2.21%.

Regarding `CCOC(=O)c1c(C)nc2c(c1C)c(=O)oc1ccccc12`, the max response is 14.3% (active).

Turning to `COc1ccc2oc(N)c(C=O)c(=O)c2c1`, the max response is 11.3%.

As to `CCCN1CCC(=O)N(C(CSc2ccc(C)cc2)Cc2ccccc2)CC1` (stereo not given), the max response is 7.93%. Regarding `COc1ccc(OC)c(C(=O)c2ccc(C(=O)O)cc2)c1`, the max response was 5.22%.

With `Brc1ccc(-c2csc(N/N=C/c3cccnc3)n2)cc1`, the max response is 19.4% (active). For the compound `CN(C)c1ccc(CNC(=O)CN2C(=O)COc3ccc(S(=O)(=O)N4CCCC4)cc32)cc1`, the max response was 9.54%.
